Cl transport mod: modulators of human KCC2 chloride dependent transport; Q9H2X9; KCC2 cells, thallium flux FluoZin-2 fluorescence; B-score of Tl+ flux slope (higher = more flux/activation; lower = inhibition) at 10 µM; 2.2% of 190,000 active; AID 1456;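 active = thallium flux slope and its plate-corrected score both differing from the plate sample mean at a set confidence after two filtering rounds, in either direction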;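 also: slope of fluorescence scaled to starting intensity during 10 to 20 s after thallium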
Target sequence (Q9H2X9 whole entry, looked up): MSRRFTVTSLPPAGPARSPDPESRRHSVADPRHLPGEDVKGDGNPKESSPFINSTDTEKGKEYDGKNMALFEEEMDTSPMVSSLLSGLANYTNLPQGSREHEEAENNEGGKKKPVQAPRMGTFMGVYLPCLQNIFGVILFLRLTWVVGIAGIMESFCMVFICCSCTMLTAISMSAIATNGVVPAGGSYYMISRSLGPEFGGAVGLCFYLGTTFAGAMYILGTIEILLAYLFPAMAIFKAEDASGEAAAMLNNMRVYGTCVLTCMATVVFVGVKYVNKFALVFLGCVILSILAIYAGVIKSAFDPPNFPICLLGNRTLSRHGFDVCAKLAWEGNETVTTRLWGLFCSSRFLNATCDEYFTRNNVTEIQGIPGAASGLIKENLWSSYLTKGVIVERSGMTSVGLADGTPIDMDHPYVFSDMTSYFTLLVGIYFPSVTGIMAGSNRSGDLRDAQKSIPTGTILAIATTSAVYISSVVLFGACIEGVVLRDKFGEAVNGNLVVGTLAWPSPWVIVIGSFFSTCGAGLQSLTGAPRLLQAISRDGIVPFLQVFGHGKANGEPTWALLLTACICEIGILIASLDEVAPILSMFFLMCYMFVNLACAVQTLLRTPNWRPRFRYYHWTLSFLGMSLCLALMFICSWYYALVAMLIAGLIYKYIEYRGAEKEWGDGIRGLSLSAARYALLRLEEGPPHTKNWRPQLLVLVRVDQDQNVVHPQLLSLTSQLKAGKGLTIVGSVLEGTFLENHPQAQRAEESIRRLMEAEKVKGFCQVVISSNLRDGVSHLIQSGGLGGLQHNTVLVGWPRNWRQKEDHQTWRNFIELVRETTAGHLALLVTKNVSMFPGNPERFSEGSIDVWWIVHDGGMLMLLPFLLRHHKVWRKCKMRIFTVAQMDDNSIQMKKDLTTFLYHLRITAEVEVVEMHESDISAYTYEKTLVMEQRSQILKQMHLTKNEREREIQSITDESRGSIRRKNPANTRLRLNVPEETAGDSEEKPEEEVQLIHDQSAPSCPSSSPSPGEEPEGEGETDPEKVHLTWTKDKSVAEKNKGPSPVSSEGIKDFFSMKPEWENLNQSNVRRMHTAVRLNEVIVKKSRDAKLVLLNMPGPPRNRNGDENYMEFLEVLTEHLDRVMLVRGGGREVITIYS
Lmaj promast: reduces viability of Leishmania major promastigotes; resazurin fluorescence viability; inhibition, % at 10 µM; 9% of 200,000 active; in the data active = inhibition above about 50%;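 also: promastigotes grown with compound for 44 hours at 28 °C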
WT yeast gro inh: growth inhibition of WT yeast, mitochondrial fusion screen; mitochondrial fusion phenotypic screen, WT strain; inhibition, % at 10 µM; 2.1% of 190,000 active; in the data active = inhibition above about 58%; tested in S. cerevisiae
Calpain2 inh: blocks pig calpain II enzyme activity; purified calpain II, fluorogenic peptide substrate, 30 min; inhibition, % at 16 µM; 0.37% of 220,000 active;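 active = inhibition above about 50%, limit read from the data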
ROMK primary: human ROMK K+ channel modulation, primary screen. Tet-inducible ROMK, thallium flux fluorescence; actives lie on both sides. B-score at 10 µM. 2% of 130,000 active. P48048;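 active = signal ratio slope over the read window, or its plate-corrected B-score, at least 3 SD from the plate mean, either direction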;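 also: B-score of the F/F0 ratio slope over 7 to 12 s after thallium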
Active calls of the source: *; i = inactive; . = no result shown. Rows were chosen to be rich in hits. Some 12% of all compounds tested hit in one or more screens of this group.

SMILES	Cl transport mod	Lmaj promast	WT yeast gro inh	Calpain2 inh	ROMK primary
Cc1ccc(NC(=O)CSc2nc3ccccc3c(=O)n2CCCN2CCCCC2)cc1Cl	-0.35	101*	35	1	-2
O=c1[nH]ncn2cccc12	-0.91	-3	-8	3	.
N#CC(C#N)=c1ccc2c(c1)N1C3=C(CCCC3)CC3CCCCC31N=2 (stereo not given)	-1.9	99*	73*	-103	-1.9
Cn1c(=O)[nH]c(=O)c2c1nc(SCCN1CCCCC1)n2Cc1ccccc1	0.42	99*	-3	28	.
CCC1C(=O)CC(c2ccc([N+](=O)[O-])cc2)NC1c1ccc([N+](=O)[O-])cc1 (stereo not given)	0.038	8	8	3	-0.59
O=C(Nc1ccc([N+](=O)[O-])cn1)c1cc(-c2cccc(Cl)c2)nc2ccccc12	-1.7	6	10	-13	0.5
O=S(=O)(N1CCCCC1)n1c(Cc2ccccc2)nc2ccccc21	-0.9	54*	8	11	.
COc1cc(O)c(C(CCN2CCOCC2)c2cc(OC)c(OC)c(OC)c2)c(OC)c1 (stereo not given)	-0.02	.	.	-4	.
O=C(NC1CCCC1)C(c1ccncc1)N(Cc1ccccc1)C(=O)c1ccc(-c2ccccc2)[nH]1 (stereo not given)	-2.1	97*	12	-80	-0.82
Cc1cc(Oc2ccc(Br)cc2)nc(SCC(=O)c2ccccc2)n1	-0.14	29	21	9	0.79
S=C(NC1CCCCC1)N1CCOCCOCCN(C(=S)NC2CCCCC2)CCOCCOCC1	-1.3	.	.	-1	.
COc1ccccc1CN(Cc1nc2ccccc2c(=O)[nH]1)C(=O)Nc1cccc(C)c1	-1.1	86*	4	3	-1.1
COCCNC(=O)c1c(N)n(CCC2=CCCCC2)c2nc3ccccc3nc12	-0.02	100*	2	i	-1.6
CCCC/C(C)=N/NC(=O)c1cn(-c2ccccc2)nc1-c1ccccc1	0.16	1	-7	19	-0.035
CCCCN(C)CCCNC(=O)c1cn(CC)c2ccc(S(=O)(=O)N3CCc4ccccc4C3)cc2c1=O	-0.019	99*	4	15	-1.9
CC(C)NC(=O)C12CC3CC(C1)CC(C(=O)NC(C)C)(C3)C2	-0.029	3	12	4	-0.038
O=C(Nc1ccc(Cl)cc1)/C(=C/c1ccc([N+](=O)[O-])cc1)c1nc2ccccc2s1	1.1	100*	35	-176	0.029
CN1CCN(C2=Cc3ccccc3Sc3cc(F)c(Cl)cc32)CC1	-0.42	93*	98*	-43	0.59
CCSc1nnc(-c2sc3nnc(-c4ccccc4)c(-c4ccccc4)c3c2N)o1	i	28	-30	-94	.
CCOc1ccc2nc(SCC(=O)N3c4ccccc4Sc4ccccc43)c(C#N)cc2c1	0.34	62*	-2	-46	0.94
O=C(OCc1ccc(Br)cc1)c1ccncc1	-0.99	-4	1	29	0.6
CCOC(=O)C1=C(C)Nc2ccccc2N=C1N	-0.69	-2	-4	-11	-0.057
CCc1nc2sc3ccccc3c(=O)c2c(=O)n1Cc1ccc(OC)cc1	0.63	.	.	3	.
NS(=O)(=O)c1ccc(NC(=O)COC(=O)C2CC(=O)N(Cc3ccccc3)C2)cc1 (stereo not given)	0.62	-5	-5	-4	-0.015
COc1ccc2[nH]c(=O)c(CN(Cc3cccs3)Cc3nnnn3C(C)(C)C)cc2c1	-0.07	99*	-3	-109	0.55
SMILES	Cl transport mod	Lmaj promast	WT yeast gro inh	Calpain2 inh	ROMK primary
CN(C)C=Nc1ncc2c3ccccc3n(Cc3ccccc3)c2c1C#N	-0.27	-6	-5	-201	.
CC(C(=O)OCC(=O)c1cccc([N+](=O)[O-])c1)N1C(=O)C2C3CCC(C3)C2C1=O (stereo not given)	0.62	10	3	-5	.
Cc1c(Cl)cccc1NC(=S)NCCc1ccc(C(F)(F)F)cc1	-0.052	31	81*	20	-0.31
COc1ccc(S(=O)(=O)NCCc2csc(-c3cccnc3)n2)cc1	-1.1	-5	-11	-8	.
Cc1c(Cl)cccc1NC(=S)NC1CC1	1.1	82*	-24	25	.
CSc1ccc(-c2nnn(Cc3ccc(C)cc3)n2)cc1	.	-4	4	2	-1.6
COc1ccc(/C=N/N2CCOCC2)cc1Cn1nc(C)c([N+](=O)[O-])c1C	-0.29	.	.	-5	.
Cc1ccc(NC(=O)COC(=O)c2cccc(N3C(=O)c4ccccc4C3=O)c2)cc1	-0.19	.	.	-7	.
COc1ccc(NC(=O)CN(C)CC(=O)Nc2ccccc2SC)cc1Cl	.	7	0	2	.
Cc1ccc(Cn2cc(/C=N/NC(=O)Cc3nnc(NC(=O)c4ccc(C)cc4)s3)c3ccccc32)cc1	0.067	-5	-3	44	1.5
O=C(COC(=O)CNC(=O)c1ccco1)Nc1ccccc1OC(F)F	1	-8	-5	-54	0.39
